Measurements reported in the supplement of paper PMC6555819.

System: VDR:RXRa (NR concentration 270 nM, RXRa partner concentration 90 nM)
Assay: PBM binding z-score (relative to random genomic background probes); higher = stronger binding; sequences stand for … in GC…GCGATTGACAGCGTAGAATGAAGG
Procedure: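 Protein-binding microarray (Agilent 4x180K custom design, double-stranded 60-nt probes: 5' GC cap, 34-nt variable region, 24-nt constant primer region; full probe sequence given). Purified or IVT nuclear receptor:RXRα heterodimers (3:1 NR:RXRα, mostly 270:90 nM) or homodimers were incubated for 1 h in PBS with 2% milk and no ligand, then detected with Alexa488 antibodies. Fluorescence from o1-orientation probes (~5 replicates averaged) was converted to z-scores against 500 random hg19 background probes. Variable regions are seed direct-repeat (DR0–DR5) sites, all their single-nucleotide variants and half-site ablations.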

**Q.** How did the PBM binding z-score turn out when TCTCCTAGGTCAACGATGGTCAGCTAATCTGCTA was run?
**A.** Its PBM binding z-score is 2.39.

**Q.** For TCTATTAGTTGATTTGGGCAACCGAAACAGCGGA, which PBM binding z-score is on record?
**A.** Its PBM binding z-score is 0.688.

**Q.** CAAACTAGGTCACGAAAAGTCAAAGTCGAATGAC was tested. Which PBM binding z-score did it give?
**A.** The PBM binding z-score was 2.71.

**Q.** CCTAATGGGCCAAGGTCATTGATCAGTCAAAGCA was tested. Which PBM binding z-score did it give?
**A.** Its PBM binding z-score is 3.37.

**Q.** For GAAACAGGGTCAGCTAGAGGCCAGAGTATGGAAA, which PBM binding z-score is on record?
**A.** Its PBM binding z-score is 3.64.

**Q.** How did the PBM binding z-score turn out when TCTGCTAGGTCAGTTGGTCAGCTGACGAGCTGCC was run?
**A.** Its PBM binding z-score is -0.0967.

**Q.** How did the PBM binding z-score turn out when CCTGACGGGTCACGAGGTTATAGCACGACGAGCG was run?
**A.** Its PBM binding z-score is 4.62.

**Q.** With ATATGTAGGTTACAGCCGGGTCATTCAGGCTATG as the sequence, how does the PBM binding z-score read?
**A.** The PBM binding z-score was 4.1.

**Q.** How did the PBM binding z-score turn out when ACTATTAGTTAACTTAGGGCAACCGATACGACGC was run?
**A.** The PBM binding z-score was 0.299.

**Q.** How did the PBM binding z-score turn out when CCTACTGGGCCATCAGGTAATTGATATCAACGTT was run?
**A.** Its PBM binding z-score is -0.176.

**Q.** Which PBM binding z-score does the source give for CAAACTAGGTCAACGGTCAAAGTCGAGCCAACCA here?
**A.** The PBM binding z-score was 2.71.

**Q.** With AGAACGAGGGCACGCTGGGTTGATAGCAGAGTAG as the sequence, how does the PBM binding z-score read?
**A.** Its PBM binding z-score is 2.53.

**Q.** With CCGACTGGCGCAAGGTTACCATAACGCACAGCCA as the sequence, how does the PBM binding z-score read?
**A.** Its PBM binding z-score is 0.151.

**Q.** With CAAACTAGGTCACGAAAGGTCAAAGTAGAATGAC as the sequence, how does the PBM binding z-score read?
**A.** Its PBM binding z-score is 6.69.

**Q.** With ATATCTAGGTTATCGGGTCATTCAGTTTGCGCAT as the sequence, how does the PBM binding z-score read?
**A.** The PBM binding z-score was 5.12.

**Q.** How did the PBM binding z-score turn out when ACAATGAGGTTATACGTAGATCAGGGAAGAAAGT was run?
**A.** Its PBM binding z-score is 1.5.

**Q.** CAGCCTAGGTCAGGGACAGTATAGGAGGAACGTT was tested. Which PBM binding z-score did it give?
**A.** Its PBM binding z-score is 0.484.

**Q.** How did the PBM binding z-score turn out when TCTAGCAGGCGAGAGGGTCACTCAAGAGGTACGG was run?
**A.** The PBM binding z-score was 1.49.

**Q.** CCGAGTAGGTTATGGGGCACTCAGGCAACGGTGA was tested. Which PBM binding z-score did it give?
**A.** Its PBM binding z-score is -0.0808.

**Q.** For ACTAGCAGGCCAAGTTTGGGTCACCCAAACAAAG, which PBM binding z-score is on record?
**A.** Its PBM binding z-score is 1.13.

**Q.** With CCTGCTGGGCCAAAAAGGTCATTGATGCCGATAA as the sequence, how does the PBM binding z-score read?
**A.** Its PBM binding z-score is 4.84.

**Q.** How did the PBM binding z-score turn out when GCATATAGGTAATACAATGTGAAAGTCCGATTGT was run?
**A.** The PBM binding z-score was -0.0597.

**Q.** How did the PBM binding z-score turn out when CATGCTAGGTCAATGGTCAGCTAAAGCAGCTCGC was run?
**A.** The PBM binding z-score was 1.06.

**Q.** Which PBM binding z-score does the source give for AATAAAGGGTCACTAGGCCAGAGTAGGTACGAAT here?
**A.** Its PBM binding z-score is 4.04.

**Q.** CGTCCAAGGACAGAGAGGTCAGTGAATGCCGAGT was tested. Which PBM binding z-score did it give?
**A.** Its PBM binding z-score is 3.03.

**Q.** With CAAACTATGTCACAGAGGTCAAAGTCCGTGCGTA as the sequence, how does the PBM binding z-score read?
**A.** Its PBM binding z-score is 6.63.

**Q.** For CAAACTAGGTCACAGATGTCAAAGTCCGTGCGTA, which PBM binding z-score is on record?
**A.** Its PBM binding z-score is 4.5.

**Q.** Which PBM binding z-score does the source give for AGAATGAGGATATTAAGATCAGGGAATTGCGGTC here?
**A.** The PBM binding z-score was -0.178.

**Q.** How did the PBM binding z-score turn out when GCGACTGGGGCAAAGCAGGTTTCCATAAGGTTGG was run?
**A.** Its PBM binding z-score is -0.475.

**Q.** How did the PBM binding z-score turn out when GGAACGAGGGCATTCGTGTTGATAGCATGGCGAT was run?
**A.** The PBM binding z-score was 1.6.

**Q.** Which PBM binding z-score does the source give for TCTTGTAGATCAAAGGTTAACAAAGCCGAAGCCT here?
**A.** The PBM binding z-score was 2.09.

**Q.** ACTATTAGTTGAGACGAGGGCAACCCATAGGTTG was tested. Which PBM binding z-score did it give?
**A.** Its PBM binding z-score is 0.697.

**Q.** With TCTATTAGTTGAAGCGCAACCGACGAGTCCGTTT as the sequence, how does the PBM binding z-score read?
**A.** Its PBM binding z-score is 0.736.

**Q.** How did the PBM binding z-score turn out when ATCTGTAGGTAAAAGTTCAGTGAATCCCGAGGAT was run?
**A.** The PBM binding z-score was 1.27.

**Q.** How did the PBM binding z-score turn out when TCATATAGGTAAAGGTGAAAATCGAACGATATGA was run?
**A.** Its PBM binding z-score is 0.688.

**Q.** Which PBM binding z-score does the source give for ACTATGAGTTGACTTAGGGCAACCGATACGACGC here?
**A.** The PBM binding z-score was 1.16.

**Q.** Which PBM binding z-score does the source give for TCTAGCAGGCCAGAGGGTCACTTAAGAGGTACGG here?
**A.** Its PBM binding z-score is 1.26.

**Q.** For CGCACTAGGTCAAGGACAGTGAATCTCCGCACGC, which PBM binding z-score is on record?
**A.** The PBM binding z-score was 1.28.

**Q.** Which PBM binding z-score does the source give for CCTTATGGGTCACTGACAGGTTATAGCATTTGGA here?
**A.** Its PBM binding z-score is 2.89.

**Q.** Which PBM binding z-score does the source give for TCTTGTAGATCAACAGGAGGTTATGAAAGATCGA here?
**A.** The PBM binding z-score was 0.761.
